Where “and” joins values, the source holds several entries; their conditions need not be identical. Equal entries are not always repeated. Results filed as inconclusive are left out. Where a structure was tested more than once in an assay, its records may differ in their call. Calls of active or inactive are those of the source. Calls come from the whole dose curve; as a rule, active = well fitted curve in the direction sought with a large enough effect in the repeat runs; inconclusive = weak or mixed curves; inactive = no such curve, though single readings can be large; an effect the other way counts as inactive or inconclusive.

Drawing on PubChem BioAssay (Tox21), this text covers Potency and max response for 26 compounds.

Experiment [1] can be described thus: qHTS RealTime-Glo MT Cell Viability Assay in HepG2 cells - 40 hour (AID 1224870). Note: nearly all actives have a fitted effect of over 50% in size. In short, it runs like this:
(§1)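 HepG2 cells mixed with RealTime-Glo MT reagents (NanoLuc plus cell-permeant prosubstrate) were seeded at 600 cells/well, incubated 5 h at 37 C/5% CO2, then pinned with compounds in DMSO; nonlytic luminescence tracked viability during 40 h treatment.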
On the technique in general: Quantitative high-throughput screening tests each substance at several concentrations.

Experiment [2] is described as follows: A CellTox Green Cytotoxicity Assay to monitor cytotoxicity in HEK293 cells - 40 hour (AID 1224871). Note: nearly all actives have a fitted effect of over 45% in size. In short, it runs like this: (§2)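 Cells (HEK293, 600/well) and dye reagent are dispensed together. After 5 h at 37 C, 23 nL compound is pinned in. Plates stay at 37 C for 40 h with fluorescence read at 0h, 8h, 16h, 24h, 32h and 40h.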
A short description of experiment [3]: qHTS RealTime-Glo MT Cell Viability Assay in HEK293 cells - 16 hour (AID 1224872). Note: nearly all actives have a fitted effect of over 50% in size. Note: potency is the fitted concentration of half-maximal effect. The gist of the method:
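Nonlytic real-time viability readout: viable cells convert prosubstrate to NanoLuc substrate, giving luminescence proportional to live cell number. HEK293, 600 cells/well, compound added after 5 h, continuous culture at 37 C.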

Experiment [4] in a line: qHTS RealTime-Glo MT Cell Viability Assay in HepG2 cells - 8 hour (AID 1224873). Note: nearly all actives have a fitted effect of over 55% in size. The gist of the method: as §1
The nature of experiment [5]: qHTS RealTime-Glo MT Cell Viability Assay in HEK293 cells - 40 hour (AID 1224874). Note: nearly all actives have a fitted effect of over 50% in size. The conditions noted are these: RealTime-Glo luminescence; max response: stronger effect = lower value. The gist of the method:
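Real-time viability in HEK293: signal arises when living cells convert a prosubstrate for NanoLuc in the medium, so luminescence tracks viable cell number. Compound (23 nL, DMSO) added 5 h post-seeding; kinetic reads at 0–40 h, 37 C.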

Experiment [6] is described as follows: A CellTox Green Cytotoxicity Assay to monitor cytotoxicity in HepG2 cells - 16 hour (AID 1224876). Note: nearly all actives have a fitted effect of over 45% in size. The gist of the method: (§3)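 Cells and non-lytic dye reagent are dispensed together (600 HepG2 cells/well) and incubated 5 h before DMSO compound transfer. Kinetic fluorescence is then recorded in the same wells during 40 h at 37 C.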
Experiment [7] is described as follows: A CellTox Green Cytotoxicity Assay to monitor cytotoxicity in HepG2 cells - 24 hour (AID 1224878). Note: nearly all actives have a fitted effect of over 45% in size. Note: potency is the fitted concentration of half-maximal effect. The gist of the method: as §3
Experiment [8] in a line: A CellTox Green Cytotoxicity Assay to monitor cytotoxicity in HepG2 cells - 40 hour (AID 1224879). Note: nearly all actives have a fitted effect of over 40% in size. Note: potency is the fitted concentration of half-maximal effect. The gist of the method:
as §3

Experiment [9] in a line: qHTS RealTime-Glo MT Cell Viability Assay in HepG2 cells - 32 hour (AID 1224877). Note: nearly all actives have a fitted effect of over 55% in size. The gist of the method: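 Luminescence read-out: viable HepG2 cells reduce a prosubstrate to a NanoLuc substrate, giving a signal proportional to live cell number. Reads taken at 0, 8, 16, 24, 32 and 40 h of compound exposure at 37 C.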
Experiment [10] is described as follows: A CellTox Green Cytotoxicity Assay to monitor cytotoxicity in HEK293 cells - 24 hour (AID 1224875). Note: series mostly up to about 77 µM; nearly all actives have a fitted effect of over 45% in size. The gist of the method: as §2
% is set by controls: 0 for no effect and ±100 for the full control effect.

In the case of `NC(=O)Nc1ccccc1`, the Potency result in experiment [1], in experiment [2], in experiment [3], in experiment [4], in [6] and in experiment [7] was “inactive” each time. In addition, the Potency entry in experiment [8] is “inactive”. The max response in experiment [5] was 3.44% (inactive).

In the case of `CCC(=O)OC(C)c1ccccc1` (stereo not given), the Potency entry in [1], in experiment [2], in experiment [3], in experiment [4], in [6] and in experiment [9] was “inactive” in each case. Besides, the Potency entry in experiment [8] is “inactive”. Moreover, the max response in [5] was -2.17% (inactive).

For the compound `CCCCOCCOCCOCc1cc2c(cc1CCC)OCO2`, the Potency entry in experiment [1], in [2], in [3], in [4], in experiment [10] and in [6] was “inactive” each time. For the same compound, the Potency entry in [9] was “inactive”. Besides, the Potency is 22.1 µM (active) and inactive in [7]; 22.1 µM (active) and inactive in experiment [8].

Regarding `CC(C[N+](C)(C)C)OC(N)=O` (stereo not given), the Potency result in [1], in experiment [2], in experiment [3], in experiment [4], in [10] and in [6] was “inactive” throughout. Further, the Potency entry in [9], in experiment [7] and in [8] was “inactive” throughout.

`CCN1CCC[C@H]1CNC(=O)c1cc(S(N)(=O)=O)ccc1OC`: the Potency result in experiment [1], in experiment [2], in experiment [3], in experiment [4], in [10] and in [6] was “inactive” throughout. Further, the Potency result in experiment [9], in experiment [7] and in [8] was “inactive” throughout.

For `CC[N+](C)(C)c1cccc(O)c1`, the Potency entry in experiment [1], in [2], in experiment [3], in experiment [4], in experiment [6] and in experiment [7] was “inactive” each time. Besides, in [8], the Potency entry was “inactive”. In experiment [5], the max response is -7.12% (inactive).

Consider `FC(F)OC(Cl)C(F)(F)F` (stereo not given), for which the Potency result in experiment [1], in experiment [2], in [3], in [4], in experiment [10] and in experiment [6] was “inactive” in each case. Further, the Potency entry in [9], in experiment [7] and in experiment [8] was “inactive” in each case.

As for `C1CN(CCOCCN2CCOCC2)CCO1`, the Potency entry in [1], in experiment [2], in [3], in [4], in [6] and in experiment [7] was “inactive” in each case. Further, in experiment [8], the Potency entry was “inactive”. In addition, in experiment [5], the max response was 4.52% (inactive).

On to `CN1N=C(C(N)=O)CCC1=O`, for which the Potency result in [1], in experiment [2], in [3], in experiment [4], in [6] and in experiment [7] was “inactive” in each case. Besides, the Potency entry in [8] is “inactive”. In addition, in experiment [5], the max response is 0.803% (inactive).

Take `CCN(Cc1ccncc1)C(=O)C(CO)c1ccccc1` (stereo not given): the Potency entry in experiment [1], in [2], in experiment [3], in experiment [4], in experiment [6] and in [9] was “inactive” throughout. Also, the Potency entry in [7] and in experiment [8] was “inactive” each time. The max response in [5] is 5.99% (inactive).

Turning to `CCc1cccc2c(CCO)c[nH]c12`, the Potency entry in experiment [1], in experiment [2], in experiment [3], in [4], in [6] and in [7] was “inactive” in each case. Also, in [8], the Potency result was “inactive”. Also, the max response in experiment [5] was 0.292% (inactive).

For the compound `OC[C@]1(O)OC[C@@H](O)[C@H](O)[C@@H]1O`, the Potency entry in experiment [1], in experiment [2], in [3], in experiment [4], in experiment [6] and in [9] was “inactive” each time. Moreover, the Potency result in experiment [8] is “inactive”. The max response in experiment [5] was 0.06% (inactive) and 3.11% (inactive).

`CCCCCSCCCCC`: the Potency entry in experiment [1], in [2], in experiment [3], in [4], in experiment [6] and in experiment [9] was “inactive” in each case. Moreover, the Potency result in experiment [7] and in [8] was “inactive” in each case. The max response in [5] was -8.65% (inactive).

Consider `O=c1[nH]c(=O)n([C@H]2C[C@H](O)[C@@H](CO)O2)cc1I`, for which the Potency entry in experiment [1], in experiment [2], in experiment [3], in [4], in experiment [10] and in experiment [6] was “inactive” in each case. The Potency entry in experiment [9], in [7] and in [8] was “inactive” each time.

Take `N=C(N)c1ccc(OCCCOc2ccc(C(=N)N)cc2)cc1`: the Potency result in experiment [1], in [2], in experiment [3], in [4], in experiment [6] and in experiment [9] was “inactive” each time. In addition, the Potency entry in experiment [7] and in experiment [8] was “inactive” in each case. The max response in experiment [5] was 1.81% (inactive).

As for `CCOC(=O)c1ccc(C)cc1`, the Potency entry in experiment [1], in experiment [2], in experiment [3], in experiment [4], in experiment [6] and in experiment [7] was “inactive” throughout. The Potency result in experiment [8] is “inactive”. Also, the max response in experiment [5] is 8.25% (inactive).

Take `N=C(N)c1ccccc1`: the Potency entry in [1], in experiment [2], in experiment [3], in experiment [4], in experiment [10] and in experiment [6] was “inactive” throughout. In addition, the Potency result in [9], in experiment [7] and in experiment [8] was “inactive” each time.

On to `C[C@@H]1CCN(C(=O)[C@H](CCCN=C(N)N)NS(=O)(=O)c2cccc3c2NC[C@H](C)C3)[C@@H](C(=O)O)C1`, for which the Potency entry in [1], in experiment [2], in experiment [3], in experiment [4], in [10] and in [6] was “inactive” in each case. Besides, the Potency result in experiment [9], in experiment [7] and in experiment [8] was “inactive” throughout.

Turning to `CC(=O)OCC(CCn1cnc2cnc(N)nc21)COC(C)=O`, the Potency result in experiment [1], in experiment [2], in [3], in experiment [4], in [10] and in experiment [6] was “inactive” each time. In addition, the Potency result in experiment [9], in experiment [7] and in [8] was “inactive” throughout.

For the compound `CCCCC/C=C\CCC=O`, the Potency entry in experiment [1], in experiment [2], in [3], in experiment [4], in experiment [10] and in experiment [6] was “inactive” each time. Besides, the Potency result in [7] and in experiment [8] was “inactive” throughout.

`OC(CCN1CCCCC1)(c1ccccc1)C1CC2C=CC1C2` (stereo not given): the Potency result in [1], in [3], in experiment [4], in experiment [6], in experiment [7] and in experiment [8] was “inactive” in each case. Moreover, in experiment [5], the max response was -10.3% (inactive).

Consider `COC(=O)[C@@H](N)Cc1ccc(O)c(O)c1`, for which the Potency result in experiment [1], in experiment [2], in experiment [3], in experiment [4], in experiment [10] and in experiment [6] was “inactive” throughout. The Potency result in experiment [9] and in experiment [8] was “inactive” throughout.

As to `CCN(CC)CCNC(=O)c1cc(S(C)(=O)=O)ccc1OC`, the Potency entry in experiment [1], in [3], in [4], in experiment [6], in experiment [9] and in [7] was “inactive” in each case. Also, in experiment [8], the Potency result was “inactive”. The max response in experiment [5] is 3.02% (inactive).

Consider `CCc1ccc(O)c(OC)c1`, for which the Potency entry in [1], in experiment [2], in experiment [3], in experiment [4], in experiment [10] and in experiment [6] was “inactive” in each case. The Potency result in [7] and in [8] was “inactive” each time.

`CC(=O)Nc1ccc(S(N)(=O)=O)cc1`: the Potency entry in experiment [1], in experiment [2], in experiment [3], in experiment [4], in experiment [6] and in [9] was “inactive” throughout. The Potency entry in experiment [8] is “inactive”.

Regarding `O=C(CCCN1CCC(O)(c2cccc(C(F)(F)F)c2)CC1)c1ccc(F)cc1`, the Potency result in [1], in [2], in experiment [4], in experiment [6] and in [9] was “inactive” each time. Besides, the Potency in experiment [3] was 19 µM (active).
